Screens: PubChem, National Center for Advancing Translational Sciences (NCATS)
The list is not random: actives were taken first. Their share in the collection is about 2.8%.
PI5P4K alpha inh – inhibitors of human PI5P4K alpha; PI5P4Kalpha enzyme, ADP-Glo luminescence, 60 min; active compounds read low; max response, %; actives 1.2% (n = 330,000); active means max response of -50% or lower; inconclusive means between -30% and -50%; inactive means -30% or higher; further: value at the top dose of about 77 µM
Target sequence (P48426 whole entry, looked up): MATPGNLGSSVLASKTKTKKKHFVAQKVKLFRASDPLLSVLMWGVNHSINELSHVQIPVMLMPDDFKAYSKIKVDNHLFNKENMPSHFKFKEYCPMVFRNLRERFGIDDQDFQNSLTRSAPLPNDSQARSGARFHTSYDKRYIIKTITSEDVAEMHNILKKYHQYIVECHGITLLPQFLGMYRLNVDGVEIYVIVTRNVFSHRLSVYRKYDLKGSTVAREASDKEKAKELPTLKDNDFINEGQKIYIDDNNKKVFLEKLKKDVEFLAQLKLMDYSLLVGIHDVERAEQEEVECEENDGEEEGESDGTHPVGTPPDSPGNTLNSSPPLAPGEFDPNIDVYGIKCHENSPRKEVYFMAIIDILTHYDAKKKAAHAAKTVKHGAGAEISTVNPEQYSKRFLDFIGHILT
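Luminescence from ADP-Glo served as readout of PI5P4Kalpha activity in a qHTS format. Reaction: enzyme, substrate, compound, ATP at 5 microM final, 60 min at RT.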
Pol kappa inh – blocks human DNA polymerase kappa activity; actives 0.53% (n = 400,000); Potency, µM (highest dose often 107 µM), actives largely listed as inhibitors; purified Pol kappa, fluorescent DNA synthesis assay, 10 min; AID 588579
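Inhibition of 10 nM Pol kappa is measured by a fluorescent read-out at 0 and 10 min following addition of 50 nM substrate (final), with a 15-min room-temperature compound preincubation.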
Pol beta inh – inhibitors of human DNA polymerase beta; Pol beta primer extension/strand displacement, fluorescence kinetic; Potency, µM (doses to about 114 µM), most hits filed as inhibitors; actives 1.3% (n = 340,000); AID 485314
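Human Pol beta at 10 nM; strand-displacement substrate 50 nM final. Compound exposure 15 min at room temperature before start, reaction 10 min at room temperature.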
WRN helicase inh – WRN helicase (human) inhibition; WRN helicase unwinding, fluorescent forked duplex, kinetic; Potency, µM (titrated, usually from 114 µM), usual class: inhibitors; actives 0.46% (n = 360,000); AID 651768; further: nearly all actives have a fitted effect of over 55% in size
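WRN at 20 nM final preincubated with compound 15 min at room temperature; reaction started with 100 nM fluorophore/quencher forked duplex oligonucleotide and 2 mM ATP final. Unwinding followed kinetically by red fluorescence (ex 525, em 598 nm).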
POLH inh – DNA polymerase eta (human) inhibition | Q9Y253 | recombinant Pol eta, fluorescent DNA replication assay | Potency, µM (top dose mostly 114 µM), most hits filed as inhibitors | actives 1.2% (n = 390,000)
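Pol eta at 10 nM preincubated with compounds 15 min at room temperature; reaction started with fluorescent substrate (50 nM final) and read kinetically at 0 and 10 min.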
Pol iota inh – DNA polymerase iota (human) inhibition. Q9UNA4. actives 1% (n = 390,000). Pol iota fluorescent replication assay, 10 min. Potency, µM (series often up to 115 µM), usual class: inhibitors
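Fluorescent replication assay read twice, at 0 min and 10 min after adding 50 nM (final) substrate. Enzyme (10 nM) and compounds were first incubated 15 min at room temperature; enzyme-free buffer wells were negative controls.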
A number is an active result; – = inactive; ? = inconclusive; · = not tested or not shown; [ ] = remark or other dose. Unless noted, the call rests on the fitted dose curve; in most records, active means well fitted curve in the direction sought with a large enough effect; inconclusive means small, poorly fitted or top-dose-only effect, or another doubt; inactive means no such curve, though single readings can be large; an effect the other way counts as inactive or inconclusive.

SMILES | PI5P4K alpha inh | Pol kappa inh | Pol beta inh | WRN helicase inh | POLH inh | Pol iota inh
c1ccc(-c2nc(N3CCOCC3)s[n+]2-c2ccccc2)cc1 | -67 | – | – | ? | – | –
O=C1NC(=O)C(=Cc2ccc(-c3ccc(F)cc3O)o2)C(=O)N1 | -87 | – | – | –[11.6 µM] | 71µM | ?
Cc1ccccc1-n1c(C)cc(/C=C2/C(=O)NC(=O)N(Cc3ccco3)C2=O)c1C | – | ? | – | – | ? | ?
CN1/C(=C\C=C2C(=O)NC(=O)NC2=O)C(C)(C)c2ccccc21 | – | – | – | – | – | –
COc1cc(/C=C2\C(=O)NC(=O)N(c3ccccc3)C2=O)c([N+](=O)[O-])cc1OC | – | – | – | ? | – | –
C[C@@H](NC(=O)[C@@H](N)Cc1ccc(O)cc1)C(=O)NCC(=O)N(C)[C@@H](Cc1ccccc1)C(=O)NCCO | · | – | · | · | · | ·
C=CCN1C(=O)/C(=C/c2cc(C)n(-c3cccnc3)c2C)C(=O)NC1=S | -67 | – | – | ? | – | –
C=CCN1C(=O)NC(=O)/C(=C/c2ccc(OC)c(COc3ccc(NC(C)=O)cc3)c2)C1=O | -66 | – | – | 45µM | ? | –
CN1C(=O)C(=Cc2coc3ccccc3c2=O)C(=O)N(C)C1=O | -73 | – | – | – | – | –
CCOc1ccc(-c2nc3ccc(-c4nc5ccc(N6CCN(C)CC6)cc5[nH]4)cc3[nH]2)cc1 | · | 0.299µM | · | · | · | ·
C=CCN1C(=O)/C(=C\c2ccc(N3CCOCC3)o2)C(=O)NC1=S | – | – | – | – | 28µM | ?
CCN(CC)C(=O)Cn1cc(/C=C2\C(=O)NC(=O)N(c3ccccc3F)C2=O)c2ccccc21 | – | – | – | – | – | –
CC1COC2=C1C(=O)C(=O)c1c2ccc2c1CCCC2(C)C (stereo not given) | · | 28.2µM | · | · | · | ·
CN1CCc2cc(O)cc3c2C1Cc1ccc(O)c(O)c1-3 (stereo not given) | · | –[19.4 µM] | – | · | – | 16µM
O=C(NC1CCCCC1)c1cn(CCN2CCOCC2)c2cc(Cl)ccc2c1=O | · | – | · | · | · | ·
Cc1ccc(-n2c(O)c(/C=N/NC(=O)c3ccncc3)c(=O)[nH]c2=O)cc1 | – | – | – | – | – | –
COc1ccc(NCC(=O)N2CCCC2)cc1Cl | – | – | – | – | – | –
COc1ccc(/C=C2/C(=O)NC(=O)N(Cc3ccco3)C2=O)cc1 | · | · | 10µM | · | · | ·
Cc1cccc(N2C(=O)NC(=O)/C(=C/c3ccc([N+](=O)[O-])o3)C2=O)c1 | -78 | 8.9µM | 5.6µM | 28µM | 2.5µM | 3.2µM
O=C1CC(N2CCC(n3c(=O)[nH]c4ccccc43)CC2)C(=O)N1c1ccc(F)cc1 (stereo not given) | – | – | ? | – | – | –
C=CCN1C(=O)NC(=O)/C(=C/c2c(CCN(C)C(=O)c3ccccc3)cc3c(c2OC)OCO3)C1=O | ? | – | – | – | – | –
CC(C)C[C@H]1C(=O)N2CCC[C@H]2[C@]2(O)O[C@](NC(=O)[C@@H]3C=C4c5cccc6[nH]c(Br)c(c56)C[C@H]4N(C)C3)(C(C)C)C(=O)N12 | · | – | · | · | · | ·
COc1cccc([C@@]2(O)CCCCC2CN(C)C)c1 (stereo not given in full) | · | – | · | · | · | ·
CCOC(=O)C1CCN(/C=C2/C(=O)NC(=O)N(Cc3ccco3)C2=O)CC1 | -73 | 35µM | 22µM | ? | 7.1µM | 18µM
C[C@H](N)Cc1c[nH]c2ccc(OCc3cccs3)cc12 | · | –[19.4 µM] | · | · | · | ·
SMILES | PI5P4K alpha inh | Pol kappa inh | Pol beta inh | WRN helicase inh | POLH inh | Pol iota inh
COc1cc(-c2nc3ccc(Cl)cn3c2Nc2ccc3c(c2)OCCO3)ccc1O | · | – | – | · | – | ?
COC(=O)C1=C(C)N(Cc2ccco2)C(=O)/C1=C\c1ccc(N(C)C)cc1 | – | ? | – | – | – | –
CN1C(=O)C(=Cc2cn(CC#N)c3ccccc23)C(=O)N(C)C1=O | ? | – | ? | – | ? | ?
O=C(O)c1ccccc1NS(=O)(=O)c1cccc(N=Nc2c(O)[nH]c(=S)[nH]c2=O)c1 | -73.8 | – | · | – | – | ?
Nc1ccccc1N=Cc1c(O)n(CCC2=CCCCC2)c(=O)[nH]c1=O | – | – | ? | – | ? | –
COc1cc(N2CCOCC2)ccc1/C=C1\C(=O)NC(=O)N(Cc2cccs2)C1=O | – | – | – | 50µM | – | ?
O=C(O)c1ccc([N+](=O)[O-])c([N+](=O)[O-])c1 | -50.4 | – | · | – | ? | –
CN1CC[C@@]2(c3cccc(O)c3)Cc3nc4ccccc4cc3C[C@H]2C1 | · | –[19.4 µM] | · | · | · | ·
